From PubChem BioAssay
HP1b chromo inh: inhibitors of HP1-beta chromodomain binding to methylated histone tails; P83916; AlphaScreen HP1-beta / biotin-H3K9me3 peptide binding; Potency, µM (series often up to 114 µM), for the others: at the top dose activity change, negative = inhibition, hits mostly inhibitors; actives 0.56% (n = 390,000); note: potency is the fitted concentration of half-maximal effect; nearly all actives have a fitted effect of over 70% in size
Target sequence (P83916 whole entry, looked up): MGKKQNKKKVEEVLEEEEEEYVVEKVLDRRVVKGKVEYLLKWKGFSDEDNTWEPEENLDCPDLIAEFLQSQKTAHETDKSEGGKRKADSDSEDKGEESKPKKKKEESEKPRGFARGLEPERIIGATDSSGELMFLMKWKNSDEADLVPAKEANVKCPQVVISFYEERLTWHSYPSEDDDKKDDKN
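Compound inhibition of the preformed complex between 50 nM HP1-beta and 50 nM biotinylated H3K9me3 peptide was read by AlphaScreen. Buffer was PBS pH 7.4 with 0.01% Tween-20. Incubations ran 30 min at room temperature, with 10 ug/mL donor/acceptor beads.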
L3MBTL1 block: inhibitors of human L3MBTL1 | actives 0.66% (n = 230,000) | AlphaScreen L3MBTL1–H3K9me1 peptide binding | Q9Y468 | AID 485360 | Potency, µM (titrated, usually from 57.1 µM), without a hit: at the top dose activity, negative = inhibition, hits mostly inhibitors; note: potency is the fitted concentration of half-maximal effect; % is set by controls: 0 for no effect and ±100 for the full control effect; nearly all actives have a fitted effect of over 60% in size
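Read-out is AlphaScreen signal from streptavidin donor and nickel chelate acceptor beads (10 ug/mL final each) bridging L3MBTL1 (50 nM) and biotinylated K9-monomethylated H3(1-15) peptide (75 nM), after 30 min compound exposure at room temperature.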
PI5P4Ka inh: inhibitors of human PI5P4K alpha. P48426. max response, %. actives 1.2% (n = 330,000). PI5P4Kalpha enzyme, ADP-Glo luminescence, 60 min; hits give low values; active = max response of -50% or lower; inconclusive = between -30% and -50%; inactive = -30% or higher; note: value at the top dose of about 77 µM; % is set by controls: 0 for no effect and ±100 for the full control effect
Target sequence (P48426 whole entry, looked up): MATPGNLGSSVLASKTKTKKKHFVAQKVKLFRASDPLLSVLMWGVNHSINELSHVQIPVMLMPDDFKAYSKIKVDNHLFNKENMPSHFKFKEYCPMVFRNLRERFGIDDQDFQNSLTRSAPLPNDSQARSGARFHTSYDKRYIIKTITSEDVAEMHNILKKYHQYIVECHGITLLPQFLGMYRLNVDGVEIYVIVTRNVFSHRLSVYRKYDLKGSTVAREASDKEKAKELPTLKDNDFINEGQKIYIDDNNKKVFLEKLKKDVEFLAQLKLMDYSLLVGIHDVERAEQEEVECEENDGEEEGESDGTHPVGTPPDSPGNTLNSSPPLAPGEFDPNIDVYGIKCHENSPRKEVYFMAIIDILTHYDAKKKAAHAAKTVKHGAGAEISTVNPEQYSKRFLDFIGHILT
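ADP-Glo luminescence end-point read after a 60 min room-temperature kinase reaction of PI5P4Kalpha plus substrate, initiated with ATP at 5 microM final. Buffer: 0.038 M HEPES pH 7.4, EGTA, 0.1% CHAPS, 5% DMSO.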
JMJD2E inh: inhibitors of human JMJD2E histone demethylase | Potency, µM (highest dose often 57.1 µM), without a hit: top-dose activity change, negative = inhibition, usual class: inhibitors | JMJD2E catalytic domain, FDH-coupled NADH fluorescence (FDH is formaldehyde dehydrogenase) | AID 2147 | B2RXH2 | actives 1.6% (n = 230,000); active = well fitted inhibition curve with a large enough effect, not every such curve was filed as active; inconclusive = small, poorly fitted or top-dose-only effect, or another doubt; inactive = no such curve, though single readings can be large or run the other way;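 note: potency is the fitted concentration of half-maximal effect; 0% = wells with enzyme and -100% = buffer wells without enzyme; nearly all actives have a fitted effect of over 50% in size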
JMJD2A Tudor: blocks the human JMJD2A Tudor domain; O75164; actives 4.4% (n = 390,000); AlphaScreen JMJD2A-Tudor / H3K4me3 peptide binding; Potency, µM (titrated, usually from 114 µM), inactives show top-dose activity change, negative = inhibition, usual class: inhibitors; AID 504339; note: potency is the fitted concentration of half-maximal effect; % is set by controls: 0 for no effect and ±100 for the full control effect; nearly all actives have a fitted effect of over 50% in size
BAZ2B inh: BAZ2B (human) inhibition | actives 4.4% (n = 360,000) | Q9UIF8 | AID 504333 | AlphaScreen BAZ2B-H3K14Ac peptide displacement | Potency, µM (titrated, usually from 114 µM), for inactives: at the highest dose activity change, negative = inhibition, actives largely listed as inhibitors; note: potency is the fitted concentration of half-maximal effect; % is set by controls: 0 for no effect and ±100 for the full control effect; nearly all actives have a fitted effect of over 60% in size
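AlphaScreen displacement: compounds (up to 110uM) incubated 30 min at room temperature with a preformed 50 nM BAZ2B/50 nM biotinylated H3K14Ac peptide complex in PBS pH 7.4 with Tween-20. Donor and acceptor beads at 10 ug/mL final added, 20 min light-protected before reading.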
The depositor's hits bear a star; [ ] = another dose, or the depositor's remark. Sampled rows, rich in hits. Any-hit rate of the full collection: about 5.7%. Unless noted, calls come from the whole dose curve; as a rule, active = well fitted inhibition curve with a large enough effect; inconclusive = small, poorly fitted or top-dose-only effect; inactive = no such curve, though single readings can be large or run the other way.

For COCCCNC(=O)/C=C/c1ccc(Cl)cc1Cl the results were HP1b chromo inh 18%, L3MBTL1 block 10%, PI5P4Ka inh -4, JMJD2E inh 3%, JMJD2A Tudor -11% and BAZ2B inh -12%.
`COC(=O)c1c[nH]c(=S)n1Cc1ccccc1` gave HP1b chromo inh 18%[57 µM], PI5P4Ka inh -4 and JMJD2A Tudor 2.8µM*.
`O=[S+]([O-])(c1ccc2c(c1)OCCO2)N1CCN([S+](=O)([O-])c2c(F)cc(Br)cc2F)CC1` gave JMJD2A Tudor -10%.
For CCOc1ccccc1NC(=O)Nc1nnc(N2CCCC(C)C2)s1 (configuration not stated) the results were HP1b chromo inh 72%, JMJD2A Tudor 18% and BAZ2B inh -9%.
`CCCCC(=O)NC(c1ccccc1)c1ccc2cccnc2c1O` (configuration not stated) gave HP1b chromo inh 56%, L3MBTL1 block -28%, PI5P4Ka inh -6, JMJD2A Tudor -22% and BAZ2B inh 40µM*.
For CC(C)c1nnc(NC(=O)c2nc(S(=O)(=O)Cc3ccc(F)cc3)ncc2Cl)s1 the results were HP1b chromo inh 17%[57 µM], PI5P4Ka inh -10, JMJD2A Tudor inconclusive and BAZ2B inh -28%.
CCOc1ccc(-c2nc(SCC(=O)c3ccccc3)n[nH]2)cc1 was read as HP1b chromo inh 20%, JMJD2A Tudor 25µM* and BAZ2B inh -15%.
Screening COC(=O)c1cccc(N2C(=O)c3cccnc3C2=O)c1 returned HP1b chromo inh 27%, L3MBTL1 block inconclusive, PI5P4Ka inh -3, JMJD2E inh 2%, JMJD2A Tudor 45µM* and BAZ2B inh -113%.
COC(=O)C1=C(C)N(CCCC(=O)O)C(=O)NC1c1cccs1 (configuration not stated) was read as HP1b chromo inh 35%, L3MBTL1 block 8%, PI5P4Ka inh -73*, JMJD2E inh 4%, JMJD2A Tudor 1% and BAZ2B inh 1%.
Screening S=c1[nH]ncn1NCc1ccc(Cl)cc1Cl returned HP1b chromo inh 28%, L3MBTL1 block -1%, PI5P4Ka inh -1, JMJD2E inh -2%, JMJD2A Tudor 32µM* and BAZ2B inh -3%.
`CCSc1nnc(NC(=O)CSc2nc(C)cc(C)n2)s1` gave HP1b chromo inh 53%, PI5P4Ka inh 4, JMJD2E inh 8%, JMJD2A Tudor -4% and BAZ2B inh 2%.
Cc1cc(C)nc(SCC(=O)Nc2ccccc2[N+](=O)[O-])n1 was read as HP1b chromo inh -3%, L3MBTL1 block 4%, JMJD2E inh 3%, JMJD2A Tudor -4% and BAZ2B inh -25%.
`O=C(NCC1CCCN1S(=O)(=O)c1ccccc1)C(=O)NC1CC1` (configuration not stated) gave HP1b chromo inh 0%, L3MBTL1 block 7%, PI5P4Ka inh -8, JMJD2A Tudor 35µM* and BAZ2B inh 5%.
Screening C#CCOCCOCCOCCNc1nc(N2CCN(C(=O)[C@H](CCC(=O)O)n3cc([C@@H](N)CO)nn3)CC2)nc(N2CCN(C(=O)[C@H](CCC(=O)O)n3cc([C@@H](N)CCSC)nn3)CC2)n1 returned HP1b chromo inh 7%, L3MBTL1 block inconclusive, PI5P4Ka inh -4 and JMJD2A Tudor 79µM*.
For CC(C)n1c(SCC(=O)Nc2nncs2)nnc1-c1ccco1 the results were HP1b chromo inh -12%, PI5P4Ka inh -74*, JMJD2A Tudor 56µM* and BAZ2B inh 50µM*.
For Cc1cc(N2CCN(C(=O)c3ccco3)CC2)c2ccccc2n1 the results were HP1b chromo inh 33%, L3MBTL1 block -1%, PI5P4Ka inh 0, JMJD2E inh 8%, JMJD2A Tudor -14% and BAZ2B inh -14%.
For CCCCNC(=O)Nc1nc2ccc(CC)cc2s1 the results were HP1b chromo inh 18%, L3MBTL1 block 7%, PI5P4Ka inh 2, JMJD2E inh 15%, JMJD2A Tudor -8% and BAZ2B inh -2%.
COc1ccc(Nc2ccc([N+](=O)[O-])cc2[N+](=O)[O-])cc1 was read as HP1b chromo inh inconclusive, L3MBTL1 block inconclusive, PI5P4Ka inh 5, JMJD2E inh -2%, JMJD2A Tudor 50µM* and BAZ2B inh 25µM*.
Screening CCC(C)c1ccc(OCCn2ccnc2)cc1 (configuration not stated) returned HP1b chromo inh -37%, L3MBTL1 block -14%, PI5P4Ka inh 5, JMJD2E inh -27%, JMJD2A Tudor 20µM* and BAZ2B inh 50µM*.
`COc1ccccc1C1CC(c2ccc(Br)cc2)=NN1C(=O)c1cccnc1` (configuration not stated) gave HP1b chromo inh -12%, L3MBTL1 block -14%, PI5P4Ka inh -5, JMJD2E inh -1%, JMJD2A Tudor -36% and BAZ2B inh inconclusive.
Screening CCC1(C)Cc2nc3sc(C(=O)O)c(N)c3cc2CO1 (configuration not stated) returned HP1b chromo inh 24%, L3MBTL1 block -9%, PI5P4Ka inh inconclusive, JMJD2E inh inconclusive, JMJD2A Tudor 50µM* and BAZ2B inh 0%.
For CCC(CO)Oc1cc(NCc2cccc(F)c2)c2ncn(C(C)C)c2c1 (configuration not stated) the results were HP1b chromo inh -22%, L3MBTL1 block -23%, PI5P4Ka inh 2 and JMJD2A Tudor inconclusive.
`N#Cc1ccccc1NC(=O)CSc1ncn[nH]1` gave HP1b chromo inh 18%, JMJD2A Tudor -1% and BAZ2B inh 3%.
Screening COCCNc1nc(NCc2cccc(OC)c2)c2sccc2n1 returned PI5P4Ka inh -4.
For Cc1[nH]n(-c2ccccc2)c(=O)c1N=Nc1c(O)cc(S(=O)(=O)N(C)C)c2ccccc12 the results were HP1b chromo inh 18µM*, L3MBTL1 block 7.9µM*, PI5P4Ka inh -8, JMJD2A Tudor 20µM* and BAZ2B inh 7.9µM*.
Cc1ccc(NS(=O)(=O)c2ccc3c(c2)CCO3)cc1C was read as JMJD2A Tudor -29%.
For CCOc1cc(/C=C2/NC(=O)N(Cc3ccccc3F)C2=O)ccc1O the results were HP1b chromo inh 21%, L3MBTL1 block -26%, PI5P4Ka inh 1, JMJD2E inh inconclusive, JMJD2A Tudor -2% and BAZ2B inh 8%.
Screening Nc1nnc(SC2CC(=O)N(c3ccccc3)C2=O)s1 (configuration not stated) returned HP1b chromo inh inconclusive, PI5P4Ka inh -8, JMJD2E inh -9%, JMJD2A Tudor 45µM* and BAZ2B inh 7%.
`COc1cccc(OC)c1OCCCOc1ccc(C)cc1Br` gave HP1b chromo inh 121%, L3MBTL1 block 52%, PI5P4Ka inh 6, JMJD2E inh 5%, JMJD2A Tudor 41% and BAZ2B inh 87%.
